In PubChem BioAssay (Tox21):
Records with an inconclusive call do not appear. A call without a number means that no potency is given here. A number with no mark means an inactive call. Active and inactive are the calls of the source. Calls come from the whole dose curve; as a rule, active = well fitted curve in the direction sought with a large enough effect in the repeat runs; inconclusive = weak or mixed curves; inactive = no such curve, though single readings can be large; an effect the other way counts as inactive or inconclusive.

How the values were obtained:
[1] = A CellTox Green Cytotoxicity Assay to monitor cytotoxicity in HEK293 cells - 40 hour (AID 1224871); note: nearly all actives have a fitted effect of over 45% in size
Procedure, shortened: (§1)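 Each value comes from one timepoint of a single continuous run in which HEK293 cells with CellTox Green were exposed to compound for up to 40 h at 37 C, dye fluorescence rising with cell death.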

[2] = qHTS RealTime-Glo MT Cell Viability Assay in HEK293 cells - 16 hour (AID 1224872); note: nearly all actives have a fitted effect of over 50% in size; note: potency is the fitted concentration of half-maximal effect
Procedure, shortened: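 Homogeneous bioluminescent viability format in HEK293 cells (600 cells/well). Following 5 h at 37 C/5% CO2, 23 nL compound was pintooled; the signal was measured repeatedly during 40 h incubation.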

[3] = qHTS RealTime-Glo MT Cell Viability Assay in HEK293 cells - 40 hour (AID 1224874); conditions: RealTime-Glo luminescence; max response: stronger effect = lower value; note: nearly all actives have a fitted effect of over 50% in size; note: potency is the fitted concentration of half-maximal effect
Procedure, shortened: (§2)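 qHTS format; HEK293 cells with NanoLuc/prosubstrate reagent, 37 C/5% CO2 for 5 h pre-dosing; compounds 23 nL in DMSO; luminescence at each time point reflects viable cells.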

[4] = A CellTox Green Cytotoxicity Assay to monitor cytotoxicity in HEK293 cells - 24 hour (AID 1224875); note: series mostly up to about 77 µM; nearly all actives have a fitted effect of over 45% in size
Procedure, shortened: as §1

[5] = A CellTox Green Cytotoxicity Assay to monitor cytotoxicity in HepG2 cells - 16 hour (AID 1224876); note: nearly all actives have a fitted effect of over 45% in size
Procedure, shortened: (§3)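 Continuous culture of HepG2 cells with a membrane-impermeant DNA dye; rising fluorescence marks dead cells. Compound exposure lasted up to 40 h at 37 C, with reads every 8 h from 0 h.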

[6] = qHTS RealTime-Glo MT Cell Viability Assay in HepG2 cells - 32 hour (AID 1224877); note: nearly all actives have a fitted effect of over 55% in size
Procedure, shortened: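 Cell number in HepG2 cultures estimated from NanoLuc luminescence generated by metabolic reduction of a prosubstrate by living cells. The homogeneous, nonlytic format allowed repeated reads at 0, 8, 16, 24, 32 and 40 h of compound exposure.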

[7] = A CellTox Green Cytotoxicity Assay to monitor cytotoxicity in HepG2 cells - 24 hour (AID 1224878); note: nearly all actives have a fitted effect of over 45% in size
Procedure, shortened: as §3

[8] = A CellTox Green Cytotoxicity Assay to monitor cytotoxicity in HepG2 cells - 40 hour (AID 1224879); note: nearly all actives have a fitted effect of over 40% in size; note: potency is the fitted concentration of half-maximal effect
Procedure, shortened: as §3

[9] = qHTS RealTime-Glo MT Cell Viability Assay in HEK293 cells - 0 hour (AID 1224880)
Procedure, shortened: as §2

[10] = qHTS RealTime-Glo MT Cell Viability Assay in HepG2 cells - 8 hour (AID 1224873); note: nearly all actives have a fitted effect of over 55% in size
Procedure, shortened: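 Real-time viability: cells seeded at 600 per well together with NanoLuc and cell-permeant prosubstrate, compounds added after 5 h incubation. Luminescence tracked at 0, 8, 16, 24, 32 and 40 h of exposure.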

Row | Compound | Potency [1] | Potency [2] | max response [3] [%] | Potency [4] | Potency [5] | Potency [6] | Potency [7] | Potency [8] | Potency [9] | Potency [10] | Potency [3]
1 | COC(=O)c1cc(Cl)ccc1NS(=O)(=O)C(F)(F)F | inactive | inactive | 2.62 | inactive | inactive | inactive | inactive | inactive | inactive |  | 
2 | N#C/C(=C1/SC[C@@H](c2ccc(Cl)cc2Cl)S1)n1ccnc1 | inactive | inactive | -23.1 | inactive | inactive | inactive | inactive | inactive | inactive |  | 
3 | O=S1OCCO1 | inactive | inactive | 21 | inactive | inactive | inactive | inactive | inactive | inactive |  | 
4 | CCNC(=O)N1CCN(CCCC(c2ccc(F)cc2)c2ccc(F)cc2)CC1 | inactive | 16.9 µM (active) |  | inactive |  | inactive |  | 21.3 µM (active) | inactive | inactive | 16.9 µM (active)
5 | COc1ccc([C@@H]2Sc3ccccc3NC(=O)[C@@H]2O)cc1 | inactive | inactive |  | inactive | inactive | inactive | inactive |  | inactive | inactive | 
6 | C[C@@H]1C[C@H]2[C@@H]3CCC4=CC(=O)C=C[C@]4(C)[C@@]3(F)[C@@H](O)C[C@]2(C)[C@@]1(O)C(=O)CO | inactive | inactive |  | inactive | inactive | inactive |  | inactive | inactive | inactive | 
7 | CO[Si](C)(OC)OC | inactive | inactive | 2.67 | inactive |  | inactive |  |  | inactive | inactive | 
8 | Fc1c(F)c(F)c(Br)c(F)c1F | inactive | inactive | 0.266 | inactive | inactive | inactive | inactive | inactive | inactive |  | 
9 | CCC(C)(C)C1CCC(O)CC1 (stereo not drawn) | inactive | inactive | 3.32 | inactive |  | inactive |  |  | inactive | inactive | 
10 | C=CCOC(=O)/C=C\C(=O)OCC=C | inactive | inactive |  | inactive | inactive | inactive | inactive | inactive | inactive | inactive | 
11 | COc1cc2c(cc1OC)-c1cc(=Nc3c(C)cc(C)cc3C)n(C)c(=O)n1CC2 | inactive | inactive |  | inactive | inactive | inactive | inactive | 21.3 µM (active) | inactive | inactive | 
12 | C[Si]1(C)O[Si](C)(C)O[Si](C)(C)O1 | inactive | inactive | 0.932 | inactive | inactive | inactive | inactive | inactive | inactive |  | 
13 | COc1ccc(C(=O)c2cccc(O)c2)c(OC)c1 | inactive | inactive |  | inactive | inactive | inactive | inactive | inactive | inactive | inactive | 
14 | NC(=O)Nc1ccc(Cl)c(Cl)c1 | inactive | inactive |  | inactive |  | inactive |  | inactive | inactive | inactive | 
15 | CCc1cccc(N(C)C(N)=Nc2cccc3ccccc23)c1 | inactive | inactive |  | inactive | inactive | inactive |  |  | inactive | inactive | 
16 | CCCC1C(CC)=CC(CC)=CN1c1ccccc1 (stereo not drawn) | inactive | 15.5 µM (active) |  | inactive | inactive | inactive | inactive | inactive | inactive |  | 13.8 µM (active)
